Results filed as inconclusive are left out. Calls of active or inactive are those of the source. The call rests on the fitted dose curve; in most records, active means well fitted inhibition curve with a large enough effect; inconclusive means small, poorly fitted or top-dose-only effect; inactive means flat fitted curve, though single readings scatter.
Experiments:
Experiment in all cases: qHTS profiling for inhibitors of Plasmodium falciparum proliferation (AID 504749); further: nearly all actives have a fitted effect of over 60% in size
Details in all cases: P. falciparum in erythrocytes, SYBR Green DNA, 72 h; series mostly up to 28.7 µM
CP262 = test system: CP262
Summary of the method: (§1)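 P. falciparum-infected erythrocytes (0.3% parasitemia, 2.5% hematocrit) incubated with compound 72 h at 37 C, 5% CO2. Parasite DNA detected by SYBR Green after lysis, overnight at room temperature; normalised to 0.29 uM artemisinin and DMSO.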

CP265 = test system: CP265
Summary of the method: as §1

CP266 = test system: CP266
Summary of the method: as §1

CP268 = test system: CP268
Summary of the method: as §1

CP269 = test system: CP269
Summary of the method: as §1

CP286 = test system: CP286
Summary of the method: as §1

CP291 = test system: CP291
Summary of the method: as §1

CP297 = test system: CP297
Summary of the method: as §1

CP305 = test system: CP305
Summary of the method: as §1

CP315 = test system: CP315
Summary of the method: as §1

CP325 = test system: CP325
Summary of the method: as §1

CP329 = test system: CP329
Summary of the method: as §1

DIV14 = test system: DIV14
Summary of the method: as §1

DIV17 = test system: DIV17
Summary of the method: as §1

DIV30 = test system: DIV30
Summary of the method: as §1

Dd2 = test system: Dd2
Summary of the method: as §1

ECU = test system: ECU
Summary of the method: as §1

FAB9 = test system: FAB9
Summary of the method: as §1

GB4 = test system: GB4
Summary of the method: as §1

HB3 = test system: HB3
Summary of the method: as §1

ICS = test system: ICS
Summary of the method: as §1

JCK = test system: JCK
Summary of the method: as §1

N140 = test system: N140
Summary of the method: as §1

P93_24 = test system: P93_24
Summary of the method: as §1

P94_40 = test system: P94_40
Summary of the method: as §1

PAD = test system: PAD
Summary of the method: as §1

PC15 = test system: PC15
Summary of the method: as §1

PC49 = test system: PC49
Summary of the method: as §1

SC27B = test system: SC27B
Summary of the method: as §1

TAB109 = test system: TAB109
Summary of the method: as §1

TAB113 = test system: TAB113
Summary of the method: as §1

TAB165 = test system: TAB165
Summary of the method: as §1

W2 = test system: W2
Summary of the method: as §1

Measured: Potency

CCCC[C@H]1C(=O)N(c2ccccc2)N(c2ccc(O)cc2)C1=O
inactive: all assays above

Reference: PubChem BioAssay (NCATS)
